Sampled rows, rich in hits. Any-hit rate of the full collection: about 6%.
CRE Fsk mod: alters forskolin-stimulated CRE reporter signaling in CHO cells; CHO CRE-bla reporter (cAMP response element driving beta-lactamase), forskolin EC10, beta-lactamase ratio; Potency, µM (doses to about 38.2 µM), hits mostly activators; hit rate 2.5% among 71,000; active = well fitted activation curve with a large enough effect in the signal ratio, with a control signal flat, not every such curve was filed as active; inconclusive = small, poorly fitted or top-dose-only effect, or effect the other way, or a change in a side signal; the % refers to the signal ratio
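CHO CRE-bla cells, overnight plating in Opti-MEM with 0.5% dialyzed FBS; cpd titration + EC10 NKH 477, 3 h 37 °C; CCF4 2 h RT; ex 405/em 460 vs 530 ratio → %Activity, AC50.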
HEK293 cAMP ctrl: raises cAMP in parental HEK293 cells, TSHR agonist counter-screen. parental HEK293 CNG cAMP sensor, membrane potential fluorescence. Potency, µM (top dose mostly 57.1 µM), usual class: activators. hit rate 2.5% among 73,000; also: nearly all actives have a fitted effect of over 55% in size
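Counterscreen for endogenous-receptor signalling: CNG-channel HEK 293 cells report cAMP rise by membrane depolarization. After 60 min dye equilibration with 100 uM RO 20-1724, compounds incubated 30 min before bottom-read fluorescence at 590 nm.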
ERK AVP block: blocks ERK signaling stimulated by vasopressin | hit rate 0.99% among 72,000 | Potency, µM (doses to about 57.5 µM), actives largely listed as inhibitors | HEK293-V1b, vasopressin-stimulated pERK AlphaScreen | AID 995; also: nearly all actives have a fitted effect of over 55% in size
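Phosphorylated ERK1/2 detected via AlphaScreen bead proximity in lysates of V1b-expressing HEK293 cells given 25 nM vasopressin for 5 min after 30 min compound exposure (37 °C). AC50 from Hill equation; basal DMSO 0%, vasopressin 100%.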
TSHR ag: agonists of human thyroid stimulating hormone receptor. HEK293-CNG-TSHR cells (CNG channel as cAMP sensor), membrane potential dye, cAMP. Potency, µM (doses to about 57.1 µM), usual class: activators. hit rate 0.48% among 73,000. AID 926; active = well fitted activation curve with a large enough effect in the main read-out, with a control signal flat, not every such curve was filed as active; inconclusive = small, poorly fitted or top-dose-only effect, or a change in a side signal; inactive = no such curve, though single readings can be large or run the other way; reference of the percent scale not stated here;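 also: the control signal comes from parental cells without the receptor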
Target sequence (P16473 whole entry, looked up): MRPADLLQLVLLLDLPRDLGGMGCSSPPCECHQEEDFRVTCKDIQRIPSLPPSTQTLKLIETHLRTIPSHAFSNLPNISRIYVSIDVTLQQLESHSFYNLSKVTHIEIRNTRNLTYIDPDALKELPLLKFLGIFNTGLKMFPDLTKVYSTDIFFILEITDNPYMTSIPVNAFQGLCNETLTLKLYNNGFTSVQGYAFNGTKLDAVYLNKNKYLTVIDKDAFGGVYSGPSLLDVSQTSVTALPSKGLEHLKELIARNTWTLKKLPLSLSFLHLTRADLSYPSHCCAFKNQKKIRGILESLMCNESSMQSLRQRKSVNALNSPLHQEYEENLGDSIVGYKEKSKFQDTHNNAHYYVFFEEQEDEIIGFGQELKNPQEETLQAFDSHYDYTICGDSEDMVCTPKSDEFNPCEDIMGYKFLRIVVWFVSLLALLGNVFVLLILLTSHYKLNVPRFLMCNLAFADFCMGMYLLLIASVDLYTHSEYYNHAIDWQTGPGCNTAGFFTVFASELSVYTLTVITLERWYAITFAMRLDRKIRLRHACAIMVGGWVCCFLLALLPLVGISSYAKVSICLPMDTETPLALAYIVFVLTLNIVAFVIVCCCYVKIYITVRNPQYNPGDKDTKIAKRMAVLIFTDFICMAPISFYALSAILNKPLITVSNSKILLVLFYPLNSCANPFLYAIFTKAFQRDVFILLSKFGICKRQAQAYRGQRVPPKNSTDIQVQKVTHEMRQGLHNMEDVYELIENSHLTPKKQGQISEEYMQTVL
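HEK 293 cells stably expressing TSHR and a cAMP-gated CNG channel; parental CNG-only cells as counterscreen. Cells preloaded 60 min with membrane potential dye plus 100 uM RO 20-1724, then compound 30 min; fluorescence read at 590 nm.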
A number is an active result; . = inactive; ? = inconclusive; / = no result given; [ ] = another dose, or the depositor's remark. Unless noted, calls follow the shape of the dose curve; as a rule, active = well fitted curve in the direction sought with a large enough effect; inconclusive = small, poorly fitted or top-dose-only effect, or another doubt; inactive = no such curve, though single readings can be large; an effect the other way counts as inactive or inconclusive.

SMILES	CRE Fsk mod	HEK293 cAMP ctrl	ERK AVP block	TSHR ag
COc1ccccc1NC(=O)c1cn(C)c(=O)c2cc(OC)c(OC)cc12	?	.	.	.[11.4 µM]
CC(CN(C)C)NC(=O)c1ccc(Cc2nc3ccccc3[nH]2)cc1 (centres undefined)	/	.	/	.
Cc1cc(C)cc(N(CCC#N)C(=O)CSc2nc3nc(C)cc(C)n3n2)c1	6.3µM	.	.	.
COC(=O)[C@@]1(Cc2ccccc2)[C@H]2c3cc(C(=O)N(C)C)n(Cc4ccccc4)c3C[C@H]2CN1C(=O)c1ccccc1	.	2.5µM	.	?
c1ccc(-c2nc3nonc3nc2-c2ccccc2)cc1	?	.	13µM	.[11.4 µM]
COc1ccc(-c2cc(C(=O)N/N=C/c3ccc(O)cc3)[nH]n2)cc1	/	.	/	.
O=c1c(-c2ccc(F)cc2)nc2cnc(N3CCNCC3)nc2n1C1CC1	?	?	.	?
O[C@@H](C1=C/C(=C\c2ccncc2)c2ccccc21)c1ccncc1	.[7.6 µM]	.[11.4 µM]	.[11.5 µM]	.[11.4 µM]
Oc1c(C(c2ccccc2)N2CCN(Cc3ccccc3)CC2)sc2ncnn12 (centres undefined)	?	32µM	/	?
COc1ccc(-n2c(=O)c(-c3cc(F)cc(F)c3)nc3cnc(N(C)C)nc32)cc1	?	.	.	.
C=CCSC1=C(C#N)C(c2ccccc2Cl)CC(=O)N1 (centres undefined)	.	.	.	.
COc1cccc(-c2cncnc2NCc2cccs2)c1	.	?	10µM	?
COC(=O)[C@H](C)NC(=O)C/C=C\[C@@H](C)[C@@H](CO)OC	/	.[11.4 µM]	.[11.5 µM]	.[11.4 µM]
FC(F)(F)c1ccccc1-c1ccc2ncnc(NCc3cccs3)c2c1	.	10µM	.	?
CCCCn1c(NC(=O)c2ccccc2)c(C#N)c2nc3ccccc3nc21	10µM	.	?	.
CCC(CCC(C)C1CCC2C3CC=C4CC(OC(C)=O)CC[C@@]4(C)C3CC[C@@]12C)C(C)C (some centres undefined)	/	/	.	/
COc1cccc(-c2nc(NCc3cccs3)c3ccccc3n2)c1	?	.	32µM	/
Cc1cccc(CNc2ncncc2-c2cccc(NS(C)(=O)=O)c2)c1	?	?	.	?
Cc1cc(NC(=O)COC(=O)c2ccc(S(=O)(=O)N3CCCc4ccccc43)cc2)no1	.	.	.	16µM
COc1ccccc1NC(=O)c1sc2nc(-c3ccco3)ccc2c1N	?	.	.	.
CCOC(=O)c1cnc2c(C)cccc2c1NCc1ccco1	?	25µM	.	?
CN(c1ccccc1)C(c1ccc(F)cc1)c1nnnn1C1CCCC1 (centres undefined)	.	13µM	.	?
CCCn1c(N2CCN(S(=O)(=O)Cc3ccccc3)CC2)nc2ccccc21	.	25µM	.	?
c1ccc2c(c1)CCN(c1nc3cc4c(cc3s1)OCO4)C2	.	.	.	.
CCn1cc(C(=O)NCC(=O)OC)c2cc(OC)c(OC)cc2c1=O	?	.	.	.
SMILES	CRE Fsk mod	HEK293 cAMP ctrl	ERK AVP block	TSHR ag
COc1ccc(Cn2c(=O)n(Cc3ccco3)c(=N)c3c4c(sc32)COC(C)(C)C4)cc1	?	.	?	.
Cc1cccc(-c2cc3nc4c(c(N5CCCC(O)C5)n3n2)CCC4)c1 (centres undefined)	13µM	.	.	.
CC(C)N(Cc1ccccc1)S(=O)(=O)c1n[nH]c(C(C)(C)C)n1	.[7.6 µM]	.[11.4 µM]	.[11.5 µM]	.[11.4 µM]
N#CCCSC(=S)[C@H]1CCCC1=N	.[7.6 µM]	?	.[11.5 µM]	?
C=CCc1c(C)nc(SCc2nc3ccccc3c(=O)[nH]2)[nH]c1=O	10µM	.	.	.
Cc1cccc2cc(CN(CC3CCCO3)S(=O)(=O)c3ccccc3)c3nnnn3c12 (centres undefined)	.	.	.	.
OC[C@@H]1O[C@@H](n2cnc3c(Nc4ccccc4)ncnc32)[C@@H](O)[C@H]1O	.	?	?	?
CCN(CC)c1nc(Nc2ccc(Cl)cc2)nc(OCC#N)n1	5µM	.	.	.
C=C(C)CSC1=C(C#N)C(c2ccccc2Cl)CC(=O)N1 (centres undefined)	.	.	20µM	/
O=C(OCCOc1ccccc1Cl)c1ccc(-n2cnnn2)cc1	?	40µM	?	?
COC(=O)[C@@]1(Cc2ccc(F)cc2)[C@H]2c3cc(C(=O)N(C)C)n(CC4CC4)c3C[C@H]2CN1C(=O)c1ccccc1	.	6.3µM	.	?
C[C@H](CO)NC(=O)[C@H]1C[C@@H]1[C@H](NP(=O)(c1ccccc1)c1ccccc1)c1ccccc1	.	.	.	.
C[C@@H]1/C=C\CC(=O)OC[C@H](C)C(=O)N[C@@H](Cc2ccccc2)C(=O)OC1	/	.[11.4 µM]	.[11.5 µM]	.[11.4 µM]
Fc1ccc(OCc2nc(-c3ccc(Br)o3)no2)c(F)c1	.	2.5µM	.	?
CCCC(=O)c1ccc(N2CCN(C(=O)c3ccccc3Br)CC2)c(F)c1	?	?	25µM	?
O=c1c(-c2ccc(F)cc2)nc2cnc(N3CCNCC3)nc2n1Cc1ccc(F)cc1	?	?	.	?
Cc1cccc(CNc2ccnc(-c3ccccc3C(F)(F)F)n2)c1	.	?	.	?
COC(=O)[C@@]1(Cc2ccccc2)[C@H]2c3cc(C(=O)N(C)C)n(Cc4ccsc4Br)c3C[C@H]2CN1C(=O)c1ccccc1	?	3.2µM	.	?
CCCCCCCCC/C=C/CC1CC(=O)OC1=O (centres undefined)	.	?	.	?
Cn1c(=O)c(-c2cc(F)cc(F)c2)nc2cncnc21	?	.	.	/
COc1ncc2nc(C)c(=O)n(Cc3cccs3)c2n1	13µM	.[2.29 µM]	.	/
OC1CCCN(c2c3c(nc4cc(-c5cccc(Cl)c5)nn24)CCC3)C1 (centres undefined)	?	.	?	.
Cc1nc(N2CCOCC2)c2cc(-c3ccccc3)sc2n1	?	25µM	16µM	?
CCC[C@H](Sc1nc(N)nc2nc[nH]c12)C(=O)O	.[7.6 µM]	.[11.4 µM]	.[11.5 µM]	.[11.4 µM]
Cc1cc(C)nc(-n2nc(C)c(Sc3ccc(F)cc3)c2N)n1	2µM	.	.	.
Fc1ccc(Nc2ncncc2-c2ccccc2C(F)(F)F)cc1	.	.	.	.
CC(=O)Nc1cccc(Cn2cccn2)c1	.	20µM	.	?

Screening data as filed in PubChem.
